A selection: hits, their analogues and other compounds. The true share with any hit is near 5%.
SENP7 inh: inhibitors of human SENP7 protease; recombinant SENP7, Z-RLRGG-aminoluciferin luminescence, 40 min; AID 434973; inhibition, % at 5 µM; 1.5% of 330,000 active;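 active = inhibition above about 50% at the single test dose, limit read from the data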
SENP8 block-1: blocks the human protease SENP8; Q96LD8; purified SENP8, Z-RLRGG-aminoluciferin cleavage, luminescence; inhibition, % at 10 µM; 1.2% of 330,000 active; AID 2540; in the data active = inhibition above about 50%
EBI2 antag: antagonists of human EBI2 receptor. 0.81% of 360,000 active. inhibition, % at 5 µM. EBI2 beta-arrestin recruitment, luminescence, 7a,25-OHC stimulated. AID 651636. P32249; in the data active = inhibition above about 38%;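 note: enzyme fragment complementation signal reports receptor beta-arrestin coupling in cells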
SENP6 inh: SENP6 protease inhibition | Recombinant SENP6 catalytic domain, aminoluciferin luminescence | inhibition, % at 10 µM | 1.8% of 330,000 active | AID 2599;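 active = inhibition above about 50% at the single tested dose, limit read from the data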
SENP8 block-2: inhibitors of human SENP8 protease; recombinant SENP8, Nedd8 substrate fluorescence; 0.64% of 360,000 active; AID 602440; Q96LD8; inhibition, % at 20 µM; in the data active = inhibition mostly above about 40%, no sharp cut-off; inactive = mostly below about 27%
AHR act: human AHR activation. P35869. activation, % at 5 µM. AHR-responsive luciferase reporter cells, luminescence. 2.5% of 320,000 active; in the data active = activation above about 47%
Target sequence (P35869 whole entry, looked up): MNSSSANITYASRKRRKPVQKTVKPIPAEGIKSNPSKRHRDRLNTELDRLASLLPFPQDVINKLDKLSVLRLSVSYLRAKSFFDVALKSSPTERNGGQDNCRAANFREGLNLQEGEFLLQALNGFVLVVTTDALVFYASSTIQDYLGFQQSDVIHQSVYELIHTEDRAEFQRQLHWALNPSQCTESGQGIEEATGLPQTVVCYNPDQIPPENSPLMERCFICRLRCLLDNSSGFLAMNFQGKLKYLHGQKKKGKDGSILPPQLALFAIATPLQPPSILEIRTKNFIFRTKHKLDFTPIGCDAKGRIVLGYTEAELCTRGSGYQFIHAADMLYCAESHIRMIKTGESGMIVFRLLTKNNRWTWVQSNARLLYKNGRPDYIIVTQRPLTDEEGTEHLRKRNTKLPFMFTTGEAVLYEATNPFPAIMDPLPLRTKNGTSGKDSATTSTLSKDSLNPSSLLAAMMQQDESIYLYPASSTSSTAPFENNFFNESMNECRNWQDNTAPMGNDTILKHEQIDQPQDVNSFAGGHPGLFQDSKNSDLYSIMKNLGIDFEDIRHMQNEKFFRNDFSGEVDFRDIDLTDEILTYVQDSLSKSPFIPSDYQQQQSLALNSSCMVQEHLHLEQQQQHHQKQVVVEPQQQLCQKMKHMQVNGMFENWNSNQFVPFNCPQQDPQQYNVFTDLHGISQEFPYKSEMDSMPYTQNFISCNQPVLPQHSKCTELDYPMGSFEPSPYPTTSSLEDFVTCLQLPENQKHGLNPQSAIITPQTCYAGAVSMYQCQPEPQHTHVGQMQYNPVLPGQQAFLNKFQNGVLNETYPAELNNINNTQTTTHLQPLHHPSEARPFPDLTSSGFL
Large screens that a line does not name were inactive.

Cc1ccc(S(=O)(=O)Nc2ccc(N=Nc3ccc(O)cc3)cc2)cc1	none
COc1ccccc1CNC(=O)[C@H](Cc1c[nH]c2ccccc12)NC(=O)[C@@H]1Cc2ccccc2CN1	none
COc1ccc(NC(=O)C(Cl)=C(Cl)Cl)cn1	none (no result: AHR act)
O=C(Nc1ccc(Br)cc1F)c1sccc1-n1cccc1	AHR act 102.8
COc1ccc(N2CC(C(=O)N3CCN(C(=O)c4ccco4)CC3)CC2=O)cc1 (stereo unspecified)	none
O=C(/C=C/c1ccco1)NC(=S)Nc1ccccc1N1CCOCC1	none
COc1ccc([C@H]2CC(=O)C=C(c3ccc(OC)nc3)C2)cc1	none
O=C(O)CCC(=O)c1ccc2c(c1)OCCCO2	none
CCCNC(=O)c1ccc2c(=O)c(O)c(-c3ccc(F)cc3)[nH]c2c1	AHR act 69.7
CN(Cc1cccc(F)c1)C(=O)CNS(=O)(=O)c1ccc2ccccc2c1	none
COc1cccc(C(=O)NC(=S)Nc2ccccc2N2CCCC2)c1	AHR act 48.5
O=[N+]([O-])c1ccc(/C=N\N2CCN(c3ccc(Cl)cc3)CC2)cc1	none
COc1cc(OC)cc(-c2nc(-c3cccs3)no2)c1	none
CN(c1cccc(NC(=O)Nc2cccc(Cl)c2)c1)S(C)(=O)=O	AHR act 76.8
CC(OC(=O)C1CCCC1)C(=O)Nc1ncc(Cl)cc1Cl (stereo unspecified)	none
CCn1cnc2cc(NCc3nc4ccccc4n3Cc3ccccc3)ccc21	AHR act 73.1
CCOc1ccc(NC(=S)N(Cc2ccc(N(C)C)cc2)Cc2ccco2)cc1	EBI2 antag 44
Cc1cc(-c2ccccc2)nc(N/N=C/c2ccccc2F)n1	AHR act 67.9
CCN(CC)C(=O)c1ncn(C)c1C(=O)N(CC)CC	none
C=CCn1c(SCC(=O)Nc2cc(C)on2)nnc1C1COc2ccccc2O1 (stereo unspecified)	none
N/C(Cc1nc(-c2ccc(F)cc2)cs1)=N\O	none
Cc1cc2nc(-c3ccc(SCC(=O)N4CCN(C(=O)c5ccco5)CC4)nc3)[nH]c2cc1C	none
COc1ccccc1C(=O)Nc1ccc(C)cc1C(=O)c1ccccc1	AHR act 52
COc1ccc([C@H]2CC(=O)C=C(c3cc(C(F)(F)F)cc(C(F)(F)F)c3)C2)cc1	none
CS(=O)(=O)Nc1ccc(-c2ccc(/C=C3\SC(N)=NC3=O)o2)cc1	AHR act 57.6
Cc1[nH]n(-c2ccccc2)c(=O)c1/C=N/NC(=O)c1cccc([N+](=O)[O-])c1	SENP8 block-2 51.8
NC(=O)CCCn1c(C(=O)c2cc(Cl)c(N)c(Cl)c2)c2ccc(C(F)(F)F)cc2[n+]1[O-]	AHR act 55
O=C1C2=C(Nc3ccccc3SC2c2ccco2)c2ccccc21 (stereo unspecified)	AHR act 70
Cc1cccc(NC(=O)c2cnc3ccccn3c2=O)c1	SENP7 inh 67.2, SENP8 block-1 66.7, SENP6 inh 81.0 (no result: AHR act)
CC(=O)NC(C(=O)N1CCC(c2nc3ccccc3s2)CC1)C(C)C (stereo unspecified)	none
O=C(/C=C/c1ccco1)NC(=S)Nc1ccccc1N1CCCC1	AHR act 65
Cc1cc(N2CCN(C(=O)c3ccco3)CC2)c2ccccc2n1	none
COC(C)(C)[C@H](O)COc1c2ccoc2cc2oc(=O)ccc12	AHR act 57
O=C(NCCO)c1cccc(-c2cnc3c(Nc4cccc(OC(F)(F)C(F)F)c4)nccn23)c1	none (no result: SENP7 inh, SENP8 block-1, SENP6 inh, AHR act)
CC(C)NC(=O)c1cc2c(-c3ccc(Cl)cc3)nn(C)c2s1	AHR act 59.3
COC(=O)c1ccc(C(=O)OC)c(NC(=S)N2CCCC(CO)C2)c1 (stereo unspecified)	none
Cc1ccc(C(=O)NN2C(=O)/C(=C/c3cn(C)c4ccccc34)SC2=S)cc1	SENP8 block-2 42.1 (no result: SENP7 inh, SENP8 block-1, SENP6 inh)
C=CCNC(=S)N/N=C/c1ccc(-c2ccc(OC)cc2)o1	AHR act 64.5
CCOC(=O)c1[nH]c(C)c(CN(C(C)=O)c2ccc(OCC)cc2)c1C	none
CCSc1nnc(NC(=O)/C=C/c2ccco2)s1	AHR act 60
CCOc1cc(C(=O)Nc2ccc3c(c2)OCO3)ccc1OC(F)F	AHR act 51
COc1ccc(CNC(=O)C23CN(Cc4ccccc4)CC2C(c2ccc([N+](=O)[O-])cc2)=NO3)cc1 (stereo unspecified)	none
COc1cccc(NC(=S)NC(=O)/C=C/c2ccco2)c1	none
CCn1ncc(Br)c1C(=O)Nc1ccc(C(=O)OC(C)C)cc1	none
O=C(COC(=O)c1ccc2ccccc2c1O)Nc1ccccc1	none (no result: AHR act)
O=C(Nc1ccccc1)Nc1cccc(NC(=O)Nc2ccccc2)c1F	none
COC/C=C/C1=CC2=CC(=O)C(C)(OC(=O)c3cnc4ccccc4n3)C(=O)C2=CN1CC1CC1 (stereo unspecified)	SENP8 block-2 44
COc1ccccc1NC(=O)COC(=O)c1ccc(S(=O)(=O)N2CCCCCC2)cc1	none
COc1cccc(NC(=O)Nc2cccnc2)c1	AHR act 50
CN(C)S(=O)(=O)n1cnc(C(CCO)c2ncn(S(=O)(=O)N(C)C)c2CCCO)c1 (stereo unspecified)	none
COCCCn1c(SCC(=O)O)nc2cc(OC)c(OC)cc2c1=N	none
Cc1cc(C)c(C#N)c(SCC(=O)C(C)(C)C)n1	AHR act 59.2
CC(=O)Nc1cccc(NC(=O)c2ccc(S(=O)(=O)NCc3ccco3)cc2)c1	none (no result: SENP7 inh, SENP8 block-1, SENP6 inh, AHR act)
CC1(C)OC1COc1c2ccoc2cc2oc(=O)ccc12 (stereo unspecified)	AHR act 68
COC(=O)c1oc2ccccc2c1NC(=O)/C=C/C(=O)O	none
CCC(=O)N1CCc2cc(S(=O)(=O)N3CCN(c4ccccc4Cl)CC3)ccc21	none
Cn1ncc(Cl)c1C(=O)NCc1ccc2c(c1)OCO2	AHR act 49.4
COc1ccc(C(=O)N2CCN(C(C)=O)CC2)cc1S(=O)(=O)N1CCOCC1	none
CC(SC1=Nc2ccccc2C2CC=NN12)C(=O)NC1(C#N)CCCCC1 (stereo unspecified)	none
COc1ccc(C(=O)Nc2ccccc2C(=O)Nc2cccc(C)n2)cc1	none
COCCNC(=O)C1(C)Cc2c(-c3ccc4c(c3)OCO4)ccnc2O1 (stereo unspecified)	none (no result: SENP7 inh, SENP8 block-1, SENP6 inh, AHR act)
Cc1ccc2nc(N/N=C/c3ccccc3F)nc(-c3ccccc3)c2c1	none
COc1cc(OC)c(C(=O)Nc2ccc(C(=O)c3ccccc3)cc2)cc1OC	none
Cc1ccc(-n2nc(C)c3c2OC(N)=C(C#N)C3c2ccncc2)cc1 (stereo unspecified)	none
CSC(=NC#N)N1CCN(c2ccc(Cl)cc2)CC1	AHR act 73
COc1ccc(-c2cc3cc(OC)c(OC)cc3cn2)cc1	AHR act 65
